From PubChem BioAssay come the findings set out here.

The structures appear in SMILES notation. A number with no mark means an inactive call. Activity calls are given as the source filed them. Unless noted, no stated cut-off is given here; in the data, active means inhibition above about 44%; inactive means the rest.

Chain of Steroidogenic factor 1 (Homo sapiens) (Q13285 whole entry, looked up): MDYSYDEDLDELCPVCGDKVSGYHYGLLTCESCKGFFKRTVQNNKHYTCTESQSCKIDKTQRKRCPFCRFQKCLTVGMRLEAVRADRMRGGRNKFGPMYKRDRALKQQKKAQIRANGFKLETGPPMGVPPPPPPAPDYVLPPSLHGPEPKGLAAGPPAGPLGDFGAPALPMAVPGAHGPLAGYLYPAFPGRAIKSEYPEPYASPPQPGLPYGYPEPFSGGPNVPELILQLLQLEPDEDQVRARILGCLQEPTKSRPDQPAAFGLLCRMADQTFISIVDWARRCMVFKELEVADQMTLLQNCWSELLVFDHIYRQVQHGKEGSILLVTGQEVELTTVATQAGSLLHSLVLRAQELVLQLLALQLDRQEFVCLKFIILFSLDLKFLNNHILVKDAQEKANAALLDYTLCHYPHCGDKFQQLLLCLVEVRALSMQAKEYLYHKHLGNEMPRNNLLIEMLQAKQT
Chain of Nuclear receptor subfamily 5 group A member 2 (Homo sapiens) (O00482 whole entry, looked up): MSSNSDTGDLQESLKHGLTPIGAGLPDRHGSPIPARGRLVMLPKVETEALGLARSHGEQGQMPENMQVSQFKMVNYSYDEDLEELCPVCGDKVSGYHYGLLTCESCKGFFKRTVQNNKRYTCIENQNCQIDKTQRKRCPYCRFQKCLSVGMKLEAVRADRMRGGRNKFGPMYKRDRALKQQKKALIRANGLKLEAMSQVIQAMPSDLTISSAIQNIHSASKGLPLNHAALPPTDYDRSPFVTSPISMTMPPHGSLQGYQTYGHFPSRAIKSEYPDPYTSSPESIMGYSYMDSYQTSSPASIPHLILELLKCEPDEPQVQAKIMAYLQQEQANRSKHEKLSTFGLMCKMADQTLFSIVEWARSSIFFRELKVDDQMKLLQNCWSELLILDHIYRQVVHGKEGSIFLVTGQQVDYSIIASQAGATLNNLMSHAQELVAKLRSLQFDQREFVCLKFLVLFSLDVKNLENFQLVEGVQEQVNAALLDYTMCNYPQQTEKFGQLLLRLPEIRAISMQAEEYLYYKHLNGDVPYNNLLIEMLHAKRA

One test concerns the target Nuclear receptor subfamily 5 group A member 2 (Homo sapiens) (UniProt O00482). In words: LRH-1 (NR5A2) inverse agonists, retest, confirmation, cell-based, luminescence (AID 651613; in the data active means inhibition above about 42%;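 further: HEK293T cells co-transfected with LRH-1 and StAR promoter luciferase reporter; 0% = vehicle wells and 100% = parental cells lacking receptor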). As to conditions: cell-based LRH-1 luciferase reporter, inverse agonism; at 3.6 µM; hits give high values.
For `CCc1ccccc1NC(=O)CSc1nnc([C@@H](NC(=O)OC(C)(C)C)C(C)C)o1`, the inhibition was 45.9% (active).
On the same count and under the same terms, then `COc1ccc(C2(C)NC(=O)N(CC(=O)NCCC3=CCCCC3)C2=O)cc1OC` (stereo not given), with 67.2% (active); and `CCOc1ccc(NC(=O)CN2CCN(CC(=O)Nc3ccc(OC)cc3)CC2)cc1`, with 58.5% (active).
`COc1cccc(C2c3cc4c(cc3OC(N3CCCC3)C2C)OCO4)c1O` (stereo not given): the inhibition was 64% (active).
The same measure, in the same setting: then `CC1Cc2ccccc2N1C1=CC(=O)CC(C)(C)C1` (stereo not given), with 55.3% (active); and `CCCc1cc(NCC2CCCO2)n2c(nc3ccccc32)c1C#N` (stereo not given), with 40.1%; and `COc1cccc2c1C(=O)c1c(O)c3c(c(O)c1C2=O)C[C@@](O)(C(C)=O)C[C@@H]3O[C@H]1C[C@H](N)[C@H](O)[C@H](C)O1`, with 104% (active).
Same read-out and setting: then `CCCCCc1ccc(OCCCC[n+]2ccc(C)cc2)c(CCCCC)c1`, with 42.3% (active); and `COc1ccc(/C=N/OCC(=O)NC(c2ccccc2)c2ccccc2)cc1OC`, with 72.7% (active).
On the same count and under the same terms, next, `COc1cc(NC(=O)c2ccc([N+](=O)[O-])o2)ccc1NC(=O)c1ccco1`: 62.5% (active); `CC(C)NC(=O)N1Cc2cc(C(=O)NC3CCCCC3)nc(-c3cccc(-c4cccnc4)c3)c2[C@@H]1CCO`: 62.6% (active); `CCN(Cc1ccccc1)c1ccc(/C=N/N2CCOCC2)cc1`: 26%.
With `CC(C)n1c(SCC(=O)Nc2ccc(N3CCOCC3)cc2)nnc1-c1ccco1`, the inhibition is 55.5% (active).
Same read-out and setting: next, `C/C(=N\NC(N)=S)c1ccc(Cl)s1`: 55.8% (active); `CCNc1cc(N2CCCC2)ccc1[N+](=O)[O-]`: 40.2%; `COc1cc(-c2cnc3c(NC=O)cc(-c4cccc(NC(C)=O)c4)cn23)cc(OC)c1OC`: 74.9% (active).
For `Cc1ccc2cccc(OCC(=O)NCCC3=CCCCC3)c2n1`, the inhibition was 61.1% (active).
As for `Nc1nc2ccc(Cl)cc2cc1C(=O)NCc1ccc(Oc2ccccc2)cc1`, the inhibition was 54.2% (active).
In the case of `Clc1ccccc1-c1nc(N/N=C/c2cccnc2)c2ccccc2n1`, the inhibition was 52.3% (active).
The same measure, in the same setting: then `COc1ccc2nc(N3CCN(C(=O)c4ccc([N+](=O)[O-])o4)CC3)sc2c1`, with 64.3% (active); and `CCOc1cc(/C=N/Nc2nnc(C)n2N)ccc1O`, with 18.2%; and `COc1ccc(C2=Nn3c(nnc3-c3ccccc3F)SC2)cc1OC1CCOC1` (stereo not given), with 75% (active).
Still for that read-out and setting: then `O=C(COC(=O)c1ccccc1O)Nc1ccc(N2CCOCC2)cc1`, with 59.3% (active).
On the same count and under the same terms, then `O=C(Nc1ccc(N2CCN(C(=O)c3ccccc3)CC2)cc1)c1ccc([N+](=O)[O-])o1`, with 64.8% (active); and `CNC(=O)c1cccc(NC(=O)c2cc(-c3ccccc3)nc3c2cnn3C(C)C)c1`, with 51.7% (active).
Take `CCCc1cc(=O)oc2cc(C)cc(OCC(=O)Nc3ccccn3)c12`: the inhibition was 60.1% (active).
For `Nc1nc2ccccc2cc1C(=O)NCc1ccc(-c2ccccc2)cc1`, the inhibition is 59.4% (active).
Still for that read-out and setting: then `CC1CC(=Cc2ccc(N)cc2)C(=O)O1` (stereo not given), with 41.8% (active).
As to `COc1ccc(NC(=O)CS(=O)(=O)c2ccc(C)cc2)c(OC)c1`, the inhibition is 53.1% (active).
Still for that read-out and setting: next, `CCCc1cc(=O)oc2cc(OCC(=O)NCCc3c[nH]c4ccc(OC)cc34)ccc12`: 28.9%; `CN1CCN(c2ccccc2NC(=O)c2ccc(-c3cccc([N+](=O)[O-])c3)o2)CC1`: 42.9% (active).
On the same count and under the same terms, next, `COc1ccc(CNC(=O)c2sc(=O)n(Cc3ccc(-c4ccccc4)cc3)c2C)cc1OC`: 37.7%; `Cc1ccc(Cl)cc1N1CCN(C(=O)C(C)n2ncn3cccc3c2=O)CC1` (stereo not given): 35.4%; `Cc1sc2ncnc(NCCc3ccc(S(N)(=O)=O)cc3)c2c1C`: 53% (active).
Same read-out and setting: then `COc1ccc(N2CCN(C(=O)CSc3nc4ccccc4c(=O)[nH]3)CC2)cc1`, with 46.8% (active); and `COc1cc(NC(=O)Cn2ccsc2=N)c(C)cc1[N+](=O)[O-]`, with 49.5% (active); and `Cc1cccc(C(=O)N[C@H](C(=O)Nc2ncc(C)s2)C(C)C)c1`, with 58.7% (active).
Turning to `OC[C@@H]1CN(Cc2ccc(-c3ccccc3)cc2)C[C@H](n2cnc3c(NC4CCC4)ncnc32)O1`, the inhibition was 53.4% (active).
Same read-out and setting: then `Cc1cc(C)c2c(NC(=O)CCl)nn(C)c2n1`, with 64.2% (active); and `OCC1OC(n2cnc3c(/C=C(\O)c4ccccc4)ncnc32)C(O)C1O` (stereo not given), with -13.9%.

A further test addresses Steroidogenic factor 1 (Homo sapiens) (UniProt Q13285). Kind of test: SF1 (NR5A1) inverse agonists, counter-screen for LRH-1 inverse agonist project, cell-based, luminescence, high throughput (AID 651614).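 Further: cells cotransfected with StAR promoter reporter and SF1 expression vector; 0% = vehicle on cells with receptor and 100% = vehicle on cells lacking receptor.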 The following applies: cell-based SF1 luciferase reporter, at 3.6 µM, hits give high values.
In the case of `CCc1ccccc1NC(=O)CSc1nnc([C@@H](NC(=O)OC(C)(C)C)C(C)C)o1`, the inhibition is 45.9% (active).
As for `COc1ccc(C2(C)NC(=O)N(CC(=O)NCCC3=CCCCC3)C2=O)cc1OC` (stereo not given), the inhibition was 38.1%.
In the case of `CCOc1ccc(NC(=O)CN2CCN(CC(=O)Nc3ccc(OC)cc3)CC2)cc1`, the inhibition is 56.2% (active).
For `COc1cccc(C2c3cc4c(cc3OC(N3CCCC3)C2C)OCO4)c1O` (stereo not given), the inhibition was 73.2% (active).
Same read-out and setting: next, `CC1Cc2ccccc2N1C1=CC(=O)CC(C)(C)C1` (stereo not given): 51.9% (active); `CCCc1cc(NCC2CCCO2)n2c(nc3ccccc32)c1C#N` (stereo not given): 35.5%.
`COc1cccc2c1C(=O)c1c(O)c3c(c(O)c1C2=O)C[C@@](O)(C(C)=O)C[C@@H]3O[C@H]1C[C@H](N)[C@H](O)[C@H](C)O1`: the inhibition is 94.4% (active).
In the case of `CCCCCc1ccc(OCCCC[n+]2ccc(C)cc2)c(CCCCC)c1`, the inhibition is 45.7% (active).
On the same count and under the same terms, then `COc1ccc(/C=N/OCC(=O)NC(c2ccccc2)c2ccccc2)cc1OC`, with 66.4% (active).
Regarding `COc1cc(NC(=O)c2ccc([N+](=O)[O-])o2)ccc1NC(=O)c1ccco1`, the inhibition is 67% (active).
The same measure, in the same setting: next, `CC(C)NC(=O)N1Cc2cc(C(=O)NC3CCCCC3)nc(-c3cccc(-c4cccnc4)c3)c2[C@@H]1CCO`: 62.5% (active).
On the same count and under the same terms, next, `CCN(Cc1ccccc1)c1ccc(/C=N/N2CCOCC2)cc1`: 34.2%; `CC(C)n1c(SCC(=O)Nc2ccc(N3CCOCC3)cc2)nnc1-c1ccco1`: 45.7% (active); `C/C(=N\NC(N)=S)c1ccc(Cl)s1`: 35.5%.
The same measure, in the same setting: next, `CCNc1cc(N2CCCC2)ccc1[N+](=O)[O-]`: 44% (active); `COc1cc(-c2cnc3c(NC=O)cc(-c4cccc(NC(C)=O)c4)cn23)cc(OC)c1OC`: 71.5% (active).
Take `Cc1ccc2cccc(OCC(=O)NCCC3=CCCCC3)c2n1`: the inhibition is 58.1% (active).
Turning to `Nc1nc2ccc(Cl)cc2cc1C(=O)NCc1ccc(Oc2ccccc2)cc1`, the inhibition was 51.1% (active).
On the same count and under the same terms, next, `Clc1ccccc1-c1nc(N/N=C/c2cccnc2)c2ccccc2n1`: 53.3% (active); `COc1ccc2nc(N3CCN(C(=O)c4ccc([N+](=O)[O-])o4)CC3)sc2c1`: 61.8% (active).
`CCOc1cc(/C=N/Nc2nnc(C)n2N)ccc1O`: the inhibition was 22.2%.
Take `COc1ccc(C2=Nn3c(nnc3-c3ccccc3F)SC2)cc1OC1CCOC1` (stereo not given): the inhibition is 78.2% (active).
Consider `O=C(COC(=O)c1ccccc1O)Nc1ccc(N2CCOCC2)cc1`, for which the inhibition was 60.4% (active).
Turning to `O=C(Nc1ccc(N2CCN(C(=O)c3ccccc3)CC2)cc1)c1ccc([N+](=O)[O-])o1`, the inhibition was 66.6% (active).
For the molecule `CNC(=O)c1cccc(NC(=O)c2cc(-c3ccccc3)nc3c2cnn3C(C)C)c1`, the inhibition was 49.4% (active).
Still for that read-out and setting: then `CCCc1cc(=O)oc2cc(C)cc(OCC(=O)Nc3ccccn3)c12`, with 61.8% (active); and `Nc1nc2ccccc2cc1C(=O)NCc1ccc(-c2ccccc2)cc1`, with 58.6% (active).
Turning to `CC1CC(=Cc2ccc(N)cc2)C(=O)O1` (stereo not given), the inhibition is 47.7% (active).
With `COc1ccc(NC(=O)CS(=O)(=O)c2ccc(C)cc2)c(OC)c1`, the inhibition was 56% (active).
On the same count and under the same terms, next, `CCCc1cc(=O)oc2cc(OCC(=O)NCCc3c[nH]c4ccc(OC)cc34)ccc12`: 40.4%; `CN1CCN(c2ccccc2NC(=O)c2ccc(-c3cccc([N+](=O)[O-])c3)o2)CC1`: 49.6% (active).
With `COc1ccc(CNC(=O)c2sc(=O)n(Cc3ccc(-c4ccccc4)cc3)c2C)cc1OC`, the inhibition is 42.5%.
For the molecule `Cc1ccc(Cl)cc1N1CCN(C(=O)C(C)n2ncn3cccc3c2=O)CC1` (stereo not given), the inhibition is 41.2%.
Same read-out and setting: then `Cc1sc2ncnc(NCCc3ccc(S(N)(=O)=O)cc3)c2c1C`, with 54.6% (active).
The same measure, in the same setting: next, `COc1ccc(N2CCN(C(=O)CSc3nc4ccccc4c(=O)[nH]3)CC2)cc1`: 27.8%.
Same read-out and setting: then `COc1cc(NC(=O)Cn2ccsc2=N)c(C)cc1[N+](=O)[O-]`, with 58% (active); and `Cc1cccc(C(=O)N[C@H](C(=O)Nc2ncc(C)s2)C(C)C)c1`, with 39.8%.
Take `OC[C@@H]1CN(Cc2ccc(-c3ccccc3)cc2)C[C@H](n2cnc3c(NC4CCC4)ncnc32)O1`: the inhibition was 60.2% (active).
On the same count and under the same terms, next, `Cc1cc(C)c2c(NC(=O)CCl)nn(C)c2n1`: 68.7% (active); `OCC1OC(n2cnc3c(/C=C(\O)c4ccccc4)ncnc32)C(O)C1O` (stereo not given): -0.35%.

In general, inhibition refers to the change of the read-out against control, counted positive when it falls.
